Data reported in PubChem BioAssay (NCI).
This is part of a sample that, as a whole, favours compounds with a hit. Of some 83,000 tested, about 20% had one in any assay.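 A percent growth of 40 corresponds to 60% growth inhibition; 0 means no net growth; -100 means all cells died. Active threshold: below 10.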 Unmarked numbers belong to inactive results. Active and inactive are the calls of the source.

Experiments:
Assay in all cases: NCI-60 one-dose screen, 48 h (100 = growth as untreated, 0 = no growth, -100 = all killed)
Conditions in all cases: 10 µM unless noted
[1] = tested on: SK-MEL-2 melanoma
[2] = tested on: EKVX NSCLC
[3] = tested on: SN12C renal
[4] = tested on: UO-31 renal
[5] = tested on: TK-10 renal
[6] = tested on: ACHN renal
[7] = tested on: CAKI-1 renal
[8] = tested on: A498 renal
[9] = tested on: CCRF-CEM leukemia
[10] = tested on: MOLT-4 leukemia
[11] = tested on: SR leukemia
[12] = tested on: RPMI-8226 leukemia
[13] = tested on: OVCAR-8 ovarian
[14] = tested on: OVCAR-5 ovarian
[15] = tested on: OVCAR-4 ovarian
[16] = tested on: SK-OV-3 ovarian
[17] = tested on: IGROV1 ovarian
[18] = tested on: OVCAR-3 ovarian
[19] = tested on: HS 578T breast
[20] = tested on: NCI/ADR-RES ovarian

SMILES | growth [1] | growth [2] | growth [3] | growth [4] | growth [5] | growth [6] | growth [7] | growth [8] | growth [9] | growth [10] | growth [11] | growth [12] | growth [13] | growth [14] | growth [15] | growth [16] | growth [17] | growth [18] | growth [19] | growth [20]
CC/C=C\C[C@H](O)C/C=C1/C(=O)C=C[C@@H]1C/C=C\CCCC(N)=O | 13.9% | 23.6% | -4.37% (active) | -70.8% (active) | -13% (active) | -82.2% (active) | 11.3% | 54.6% | -4.33% (active) | -13% (active) | -27% (active) | 6.43% (active) | 11.6% | 29.8% | 56.4% | 10.9% | 10.4% | 3.26% (active) | 55.2% | 10.7%
COc1ccc(CCN2CC=Cn3c2nc2ccccc2c3=O)cc1 | 46.5% | 64.9% | 32.6% | 35.2% | 77.6% | 26.7% | 26.9% | -7.45% (active) | 18.7% | 19% | 22.1% | 21.4% | 22.2% | 45% | 41.6% | 59.8% | 32.2% | -1.6% (active) | 37.9% | 15%
O=C([C@@H](COCc1ccccc1)N1C(=O)[C@@H](N2C(=O)OC[C@@H]2c2ccccc2)[C@H]1/C=C/c1ccccc1)N1CCC(CCN2CCCCC2)CC1 | 71.7% | 93.1% | 83.4% | 69.3% | 59.8% | 99% | 99.9% | 50.1% | 95.4% | 62.8% | 30.9% | 65.2% | 98.6% | 102% | 86.8% | 86.6% | 84.1% | 91.5% | 90.8% | 95.4%
Cc1cc(Cl)ccc1Nc1nc(C(F)(F)F)ccc1C(=O)N/N=C/c1ccc(F)cc1 | -5.51% (active) | 16.7% | 8.7% (active) | 2.45% (active) | 0.832% (active) | 7.12% (active) | 9.97% (active) | 8.05% (active) | 4.12% (active) | -6.74% (active) | -30.8% (active) | -41.5% (active) | 23.1% | 18.6% | 5.75% (active) | 21.3% | 8.97% (active) | 9.84% (active) | 4.52% (active) | 10.5%
Brc1cccc(-c2cc(-c3ccc4c(c3)OCCO4)[nH]n2)c1 | 35.8% [25 µM] | 20.3% [25 µM] | 33.7% [25 µM] | 35% [25 µM] | 59% [25 µM] | 41.4% [25 µM] | 25.7% [25 µM] | 7.77% [25 µM] (active) | 19.5% [25 µM] | 50.4% [25 µM] | 31.4% [25 µM] | 20.8% [25 µM] | 29.7% [25 µM] | 39.8% [25 µM] | 58.6% [25 µM] | 39.5% [25 µM] | 30.2% [25 µM] | -7.07% [25 µM] (active) | 30% [25 µM] | 4.14% [25 µM] (active)
C[C@@H]1CCC2=C(CCC[C@]2(C)C(=O)O)[C@@]1(C)CCc1ccoc1 | 92.1% | 101% | 89.6% | 87.7% | 92.3% | 101% | 99.6% | 83.3% | 102% | 113% | 97.6% | 92.9% | 94.2% | 112% | 109% | 99.1% | 99.8% | 101% | 88% | 98.7%
COc1ccc(S(=O)(=O)NCCNc2nccc(-c3c(-c4cccc(N)c4)nc4sccn34)n2)cc1 | 108% | 95.4% | 95.7% | 83.2% | 115% | 95.3% | 93.8% | 91.6% | 101% | 99% | 107% | 96% | 98.2% | 121% | 82.4% | 108% | 98% | 100% | 97.9% | 101%
